A short description of experiment [1]: Quantitative highthroughput screen to assess conditional lethalithy of NOMO1 cells grown in RPMI1640 with untreated serum (RPMI+s) (AID 1963876).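 For viability: 100% = DMSO wells and 0% = empty wells without cells.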 Note: nearly all actives have a fitted effect of over 35% in size. A digest of the protocol: (§1)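 Each medium arm—HPLM with 10% dialyzed FBS, or RPMI1640 with 5 mM glucose and 10% untreated or dialyzed FBS—was screened against an 11-point, 3-fold compound titration for 48 h at 37 °C, with CellTiter-Glo luminescence as endpoint.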

Experiment [2] in a line: Quantitative highthroughput screen to assess conditional lethalithy of NOMO1 cells grown in RPMI1640 with dialyzed fetal bovine serum (RPMI+ds) (AID 1963877).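 For viability: series mostly up to about 46 µM; 100% = DMSO control wells and 0% = empty wells.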 Note: nearly all actives have a fitted effect of over 30% in size. A digest of the protocol: as §1
Experiment [3] is described as follows: Quantitative highthroughput screen to assess conditional lethalithy of P12 Ichikawa cells grown in RPMI1640 with untreated serum (RPMI+s) (AID 1963881).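 For viability: series mostly up to about 46 µM; 100% = DMSO wells and 0% = empty wells without cells.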 Note: nearly all actives have a fitted effect of over 35% in size. The conditions noted are these: Potency: viability. A digest of the protocol: as §1
A short description of experiment [4]: Cellular viability qHTS for adrenocortical cancer (ACC) cell line SW-13 (AID 1963989).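 For activity (max response): cells grown in serum-free medium with ITS supplement; % is set by controls: 0 for no effect and ±100 for the full control effect.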 Note: nearly all actives have a fitted effect of over 65% in size. The conditions noted are these: SW-13 ACC cells viability, CellTiter-Glo, 48 h; activity (max response): stronger effect = lower value. A digest of the protocol:
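48 h treatment, SW-13 in ITS/DMEM serum-free; doses up to 46 uM; readout CellTiter-Glo luminescence; curve fit four-parameter logistic.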

The nature of experiment [5]: Cellular viability qHTS for adrenocortical cancer (ACC) cell line NCI-H295R (AID 1963990). Note: nearly all actives have a fitted effect of over 60% in size. A digest of the protocol: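 Compound titrations (up to 46 uM final) are applied to NCI-H295R cultures for 48 h at 37C. Viable cell number is estimated by CellTiter-Glo signal, normalised to DMSO and doxorubicin controls.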
Experiment [6] is described as follows: Quantitative highthroughput screen to assess conditional lethalithy of SEM cells grown in RPMI1640 with unreated serum (RPMI+s) (AID 1963883).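 For viability: 100% = DMSO wells and 0% = empty wells without cells.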 Note: nearly all actives have a fitted effect of over 35% in size. A digest of the protocol:
as §1

Experiment [7] in a line: Quantitative highthroughput screen to assess conditional lethalithy of SEM cells grown in RPMI1640 with dialyzed fetal bovine serum (RPMI+ds) (AID 1963884).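 For viability: series mostly up to about 46 µM; 100% = DMSO control wells and 0% = empty wells without cells.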 Note: nearly all actives have a fitted effect of over 35% in size. A digest of the protocol:
as §1

A short description of experiment [8]: Quantitative highthroughput screen to assess conditional lethalithy of P12 Ichikawa cells grown in Human Plasma-Like Medium with dialyzed fetal bovine serum (HPLM+ds) (AID 1963879). For viability: series mostly up to about 46 µM. Note: nearly all actives have a fitted effect of over 35% in size. The conditions noted are these: Potency: viability. A digest of the protocol:
as §1

The nature of experiment [9]: Quantitative highthroughput screen to assess conditional lethalithy of P12 Ichikawa cells grown in RPMI1640 with dialyzed fetal bovine serum (RPMI+ds) (AID 1963880).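 For viability: 100% = DMSO wells and 0% = empty wells on each plate.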 Note: nearly all actives have a fitted effect of over 35% in size. The conditions noted are these: Potency: P12-Ichikawa viability. A digest of the protocol: as §1
Experiment [10] can be described thus: Quantitative highthroughput screen to assess conditional lethalithy of SEM cells grown in Human Plasma-Like Medium with dialyzed fetal bovine serum (HPLM+ds) (AID 1963882). For viability: series mostly up to about 46 µM. Note: nearly all actives have a fitted effect of over 35% in size. A digest of the protocol: as §1

Molecules are shown by their SMILES. Values joined by “and” are separate entries in the source; they are usually repeats but may differ in a detail not shown here. Identical values can stand only once. Results filed as inconclusive are left out. A number with no mark means an inactive call. Active and inactive are the calls of the source. Calls come from the whole dose curve; as a rule, active = well fitted curve in the direction sought with a large enough effect; inconclusive = small, poorly fitted or top-dose-only effect, or another doubt; inactive = no such curve, though single readings can be large; an effect the other way counts as inactive or inconclusive.
Potency is the fitted concentration of half-maximal effect.

As to `CC(C)(C)OC(=O)CN(Cc1ccc(Cl)cc1)Cc1ccc([N+](=O)[O-])s1`, the Potency result in experiment [1], in experiment [2], in experiment [3] and in experiment [5] was “inactive” each time. Also, in [4], the activity (max response) is -11.1%.
Consider `Cc1cccc(C=NNc2cc(N3CCOCC3)nc(OCCc3ccccn3)n2)c1`, for which the Potency is 2.09 µM (active) in experiment [1], 1.05 µM (active) in experiment [2], 11.8 µM (active) in experiment [6] and 14.8 µM (active) in experiment [7].
As for `NCc1c[nH]c(=S)n1[C@H]1CCc2c(F)cc(F)cc2C1`, the Potency result in experiment [1], in [2], in [8], in experiment [3] and in [5] was “inactive” throughout. Further, the activity (max response) in experiment [4] is -7.85%.
With `CC(C)OC(=O)C(C(=O)OC(C)C)=C1SC=CS1`, the Potency result in experiment [1], in experiment [2], in experiment [8], in experiment [9], in experiment [3] and in [7] was “inactive” in each case. The Potency result in experiment [5] is “inactive”. The activity (max response) in [4] is -12.3% and 0.529%.
For `C[C@@H]1[C@H](C)CC[C@]2(C(=O)O)CC[C@]3(C)C(=CC[C@@H]4[C@@]5(C)CC[C@H](O)C(C)(C)[C@H]5CC[C@]43C)[C@@H]12`, the Potency entry in experiment [1], in experiment [2], in experiment [8], in experiment [9], in experiment [3] and in [10] was “inactive” each time. In [7], the Potency result is “inactive”.
With `O=C(Nc1ccc(F)c(C(F)(F)F)c1)Nc1nnc(-c2ccncc2)s1`, the Potency result in experiment [1], in experiment [2], in [8], in experiment [9], in [3] and in experiment [10] was “inactive” each time. Moreover, the Potency result in [6], in experiment [7] and in experiment [5] was “inactive” throughout. Moreover, the activity (max response) in experiment [4] was 4.96%.
Take `O=C1CN2Cc3c(ccc(Cl)c3Cl)N=C2N1`: the Potency result in experiment [1], in experiment [2], in experiment [10] and in experiment [5] was “inactive” each time. For the same molecule, the activity (max response) in experiment [4] was 2.15%.
`O=c1[nH]c(=O)n([C@H]2C[C@@H](O)[C@@H](CO)O2)cc1C=CBr`: the Potency result in experiment [1], in experiment [2], in experiment [9], in experiment [3], in [6] and in [7] was “inactive” each time.
Turning to `CNC(=O)c1cc(COc2nnc(Nc3ccc(Cl)cc3)c3ccoc23)ccn1`, the Potency result in experiment [1], in experiment [2], in [8], in [9] and in [3] was “inactive” in each case. The figures for the Potency in experiment [10] and in experiment [5] were 16.6 µM (active) and 12.6 µM (active), respectively. Moreover, the activity (max response) in experiment [4] was -21.4%.
As for `N#CC(=Cc1ccc(O)c(O)c1)C(=O)NCc1ccccc1`, the Potency entry in [1] and in experiment [2] was “inactive” in each case. For the same molecule, the Potency in [6] is 20.9 µM (active).
For the molecule `C[C@]12CC[C@H](O)CC1=CC[C@@H]1[C@H]2CC[C@]2(C)C(c3cccnc3)=CC[C@H]12`, the Potency entry in experiment [1], in [2], in experiment [9], in [3], in [10] and in [6] was “inactive” each time. Further, the Potency result in experiment [7] was “inactive”.
In the case of `CC(=O)N[C@H]1[C@@H]([C@H](O)[C@H](O)CO)OC(C(=O)O)=C[C@@H]1N=C(N)N`, the Potency entry in experiment [1], in [2], in [8], in experiment [9] and in experiment [10] was “inactive” in each case.
In the case of `CN[C@H]1[C@@H](O)[C@@H]2O[C@@H]3O[C@H](C)CC(=O)[C@]3(O)O[C@@H]2[C@@H](NC)[C@H]1O`, the Potency result in experiment [1], in experiment [2], in experiment [8], in [3], in experiment [10] and in experiment [6] was “inactive” in each case. In addition, in experiment [7], the Potency result was “inactive”.
Regarding `C#CCN(C)CC1=Cc2ccccc2Oc2ccccc21`, the Potency result in experiment [1], in experiment [2], in [9], in experiment [3] and in [5] was “inactive” each time. Further, the activity (max response) in experiment [4] is 0.599%.
Regarding `CC(=O)NCCC(=O)N[C@@H](CCC(N)=O)C(=O)N[C@@H](CO)C(=O)N[C@@H](CCC(N)=O)C(=O)N[C@@H](CCC(N)=O)C(=O)N[C@H](C(=O)N[C@@H](Cc1ccccc1)C(=O)N[C@]1(C)CCCCCCC=CCCC[C@@](C)(C(=O)N[C@@H](CCC(N)=O)C(=O)N[C@@H](CC(N)=O)C(N)=O)NC(=O)[C@H](CC(C)C)NC(=O)[C@H](CC(C)C)NC(=O)[C@@H](CCCNC(=N)N)NC(=O)[C@H](Cc2c[nH]c3ccccc23)NC(=O)[C@H](CC(C)C)NC(=O)[C@H](CC(N)=O)NC1=O)[C@H](C)O`, the Potency result in experiment [1], in [2], in experiment [9] and in experiment [3] was “inactive” in each case. The Potency was 0.833 µM (active) in experiment [6], 2.64 µM (active) in experiment [7] and 28.2 µM (active) in experiment [4].
With `COc1ccc2nc(S(=O)Cc3ncc(C)c(OC)c3C)[nH]c2c1` (configuration not stated), the Potency entry in experiment [1], in experiment [2], in experiment [8], in experiment [9], in experiment [3] and in experiment [10] was “inactive” each time. Further, the Potency entry in [6], in experiment [7] and in experiment [5] was “inactive” in each case. Moreover, in experiment [4], the activity (max response) is -12.3%.
For the molecule `O=C(C=Cc1ccc(CN(CCO)CCc2c[nH]c3ccccc23)cc1)NO`, the Potency in experiment [1] is 0.59 µM (active); in experiment [2], 0.743 µM (active); in experiment [8], 0.418 µM (active); in experiment [9] it was 0.418 µM (active); in [3], 0.332 µM (active); in experiment [10], 0.264 µM (active). Further, the Potency in experiment [7] was 0.296 µM (active).
Take `Cc1cncc2cccc(S(=O)(=O)N3CCCN(C(=O)CN)C[C@@H]3C)c12`: the Potency in experiment [1] was 5.9 µM (active); in experiment [2], 4.18 µM (active); in experiment [8], 5.26 µM (active); in experiment [9], 6.62 µM (active); in experiment [3] it was 6.62 µM (active); in experiment [6], 5.26 µM (active). Also, the Potency in [7] is 4.18 µM (active). Also, the activity (max response) in [4] was -18.3%. The Potency result in experiment [5] is “inactive”.
As to `CC=CC1=C(C(=O)O)N2C(=O)[C@H](NC(=O)[C@H](N)c3ccc(O)cc3)[C@@H]2SC1`, the Potency in experiment [1] was 1.18 µM (active); in [2] it was 2.64 µM (active); in experiment [9], 13.2 µM (active); in [3] it was 9.35 µM (active). The Potency entry in [10], in [6] and in experiment [7] was “inactive” each time.

For the origin of these results see PubChem BioAssay (NCATS).
